# Experimental data from PubChem BioAssay.
# The source made the active and inactive calls. No rule for the calls is given here.
# Test: inhibition of Brca1/Bard1 split-luciferase complementation, confirmation, counter-screen for Mdm2/MdmX interaction inhibitor project, luminescence, single concentration (AID 504668)
# Details: Brca1/Bard1 bimolecular luciferase complementation counterscreen, at 8 µM, hits give high values
row,SMILES,inhibition
1,O=C(CCl)Nc1cn(-c2ccccc2)nc1-c1ccc(F)cc1,32.9% (active)
2,O=C(Nc1ccc(Cl)c([N+](=O)[O-])c1)C(Sc1ccccc1)c1ccccc1 (stereo not given),24.1% (active)
3,Cn1nc(-c2ccccn2)nc2c(=O)n(C)c(=O)nc1-2,33.8% (active)
4,Cc1ccc(C(C)C)c(OCc2nn(CC(=O)c3ccc(Cl)cc3)c3[n+]2CCCCC3)c1,25% (active)
5,Oc1c(C(c2cccs2)N2CCN(c3ccccc3)CC2)ccc2cccnc12 (stereo not given),23.1% (active)
6,C/C(=N\NC(=O)c1nnn(-c2nonc2N)c1CN(C)c1ccccc1)c1ccccc1O,30.5% (active)
7,Oc1c(C(c2ccccn2)N2CCC(Cc3ccccc3)CC2)cc(Cl)c2cccnc12 (stereo not given),33.2% (active)
8,O=C(Nc1cccc([N+](=O)[O-])c1)c1cc2ccccc2cc1O,31% (active)
9,Cc1ccc(S(=O)(=O)N2CCOCC2)cc1C(=O)Nc1nc(-c2ccccn2)cs1,30.4% (active)
10,O=C1C(=C2SCCCS2)CC/C1=C\c1ccc(F)cc1,25.5% (active)
11,COc1ccc(C(NC(=O)c2cccnc2)c2cc(Cl)c3cccnc3c2O)cc1OC (stereo not given),26.3% (active)
12,CCCCCCCCCC(=O)N[C@@H]1c2cc(OC)c(OC)cc2C[C@H]1OCc1ccccc1,35.8% (active)
13,Cc1sc2ncnc(N3CCC(C(=O)Nc4ccccc4C(C)(C)C)CC3)c2c1C,27.8% (active)
14,C=CCc1cccc(/C=N/NC(=O)c2ccc3nc[nH]c3c2)c1O,26.2% (active)
15,O=C(NC(Nc1ncc(S(=O)(=O)c2ccc([N+](=O)[O-])cc2)s1)(C(F)(F)F)C(F)(F)F)c1ccc(Cl)cc1,29.5% (active)
16,O=C1c2ccccc2C(=O)c2c(Nc3ccc(CCO)cc3)ccc(O)c21,33.2% (active)
17,COc1cccc(CNc2ncnc3ccc(-c4c(C)noc4C)cc23)c1,31% (active)
18,COc1ccc2cc(C(=O)N/N=C/c3sc4ccccc4c3O)ccc2c1,32.4% (active)
19,Cc1nnsc1C(=O)N/N=C/c1ccc2ccccc2c1O,30.1% (active)
20,N#CC(c1ccc(Cl)cc1)c1ccc2c(C(F)(F)F)cc(C(F)(F)F)nc2n1 (stereo not given),24% (active)

row,SMILES,inhibition
1,CN(C(=O)c1ccc(S(=O)(=O)c2cccc(Cl)c2)c([N+](=O)[O-])c1)C1CCCCC1,28.9% (active)
2,COc1ccc(-c2cc(C(=O)N/N=C/c3sccc3C)c3ccccc3n2)c(OC)c1,31.4% (active)
3,CN(C)CCCNC(=S)NCC(c1ccc(Cl)cc1Cl)c1c[nH]c2ccccc12 (stereo not given),29.2% (active)
4,CCC(=O)NC(c1ccccc1OC)c1ccc2cccnc2c1O (stereo not given),32.5% (active)
5,CCOC(=O)C(CC)(CC)C(=O)/C=C/c1cccc(Br)c1,29.2% (active)
6,Cc1ccc(Cc2c(C)c(C#N)c3[nH]c4ccccc4n3c2=O)cc1,35.8% (active)
7,Cn1c(=O)c(C#N)c(-c2ccc(F)cc2)c2cc(C(=O)c3cc(Cl)cc(Cl)c3O)cnc21,29.6% (active)
8,COc1cc(/C=C2\SC(=Nc3ccc(O)cc3)NC2=O)cc(OC)c1OC,28.2% (active)
9,CCCCCCCCCn1ccc(=N)cc1,23.6% (active)
10,COc1cc(/C=C/C(=O)c2ccc(O)cc2)ccc1OCC#N,35.9% (active)
11,C#CCn1c(=NC(=O)c2ccc(S(=O)(=O)N3CCc4ccccc4C3)cc2)sc2cc(S(N)(=O)=O)ccc21,23% (active)
12,CC(=O)Oc1c(C)cc(Cl)cc1C(=O)Nc1ccc([N+](=O)[O-])cc1Cl,27.7% (active)
13,COc1ccc(Oc2ccc(/C=C/C(=O)c3cccc(OC)c3)cc2[N+](=O)[O-])cc1,26.2% (active)
14,COc1ccc(CCNC(=O)c2cc3c(=O)n4ccccc4nc3n(Cc3ccco3)c2=N)cc1OC,26.2% (active)
15,O=C(N/N=C(\c1ccccc1)c1cccnc1)c1cccc(F)c1,33.2% (active)
16,CCC(C)Nc1nc(-c2ccccn2)nc2ccccc12 (stereo not given),29.2% (active)
17,CC1(C)Cc2c(sc(NC(=O)c3ccc(C(=O)c4ccccc4)cc3)c2C(N)=O)C(C)(C)N1,34.2% (active)
18,Cc1ccc(-n2c(-c3ccccc3)c[n+]3c2CCc2ccccc2-3)c(C)c1,26.4% (active)
19,c1ccc(-c2noc(-c3ccc4ccccc4c3)n2)nc1,27% (active)
20,CCSc1nsc(NC(=O)Nc2cccc(F)c2)n1,26.2% (active)
